# Results filed as inconclusive are left out. Activity calls are given as the source filed them. Calls follow the shape of the dose curve; as a rule, active = well fitted cell-killing curve with a large enough effect; inconclusive = small, poorly fitted or top-dose-only effect, or effect the other way; inactive = no such curve, though single readings can be large or run the other way.
# Assay: Quantitative High-Throughput drug screen in 47 multiple myeloma cell lines against the NCATS MIPE library collection: KMS11_JCRBsus cell viability assay (AID 1919873); also: nearly all actives have a fitted effect of over 50% in size
# Conditions: KMS11 myeloma viability, CellTiter-Glo ATP luminescence, 48 h; series mostly up to 45.8 µM; viability (% of control): at the top concentration
# Procedure, shortened: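 Viability after 48 h drug exposure was measured as ATP-dependent luminescence. Cells, 500 per well, sat at 37 °C under 5% CO2; DMSO wells set 100%, media-only wells 0%.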
# Potency is read from the fitted curve at half-maximal effect.
Compound,Potency,viability (% of control)
CNC(=O)c1ccc(Nc2cc(Nc3ccccc3S(=O)(=O)C(C)C)c3cc[nH]c3n2)nc1,2.64 µM (active),–
C[C@H](NC(=O)C(C#N)=Cc1cccc(Br)n1)c1ccccc1,5.26 µM (active),–
Nc1nc2c(c(=O)[nH]1)N(C=O)[C@H](CNc1ccc(C(=O)N[C@@H](CCC(=O)O)C(=O)O)cc1)CN2,–,114% (inactive)
CCCCOc1ccc(C(=O)Nc2ccc(F)cc2F)cc1,–,107% (inactive)
CN(C)c1ccc2cc(C(=O)N[C@@H](CCCN=C(N)CCl)C(=O)NCc3ccccc3)ccc2c1,7.43 µM (active),–
COC(=O)[C@H](CCCN=C(N)N)NS(=O)(=O)c1ccc(C)cc1,–,109% (inactive)
CC(C)(C)c1nc2c3cc[nH]c(=O)c3c3cc(F)ccc3c2[nH]1,0.662 µM (active),–
C=CCNc1c(O)cc2c(O)c1C[C@@H](C)C[C@H](OC)[C@@H](O)[C@@H](C)C=C(C)[C@H](OC(N)=O)[C@@H](OC)C=CC=C(C)C(=O)N2,0.0469 µM (active),–
CC[C@@]1([C@@H]2O[C@@H]([C@H]3O[C@@](O)(CO)[C@H](C)C[C@H]3C)C[C@H]2C)CC[C@H]([C@]2(C)CC[C@]3(C[C@H](O)[C@@H](C)[C@@H]([C@@H](C)[C@@H](OC)[C@H](C)C(=O)O)O3)O2)O1,0.288 µM (active),–
CC(C)Oc1ccc(C(=O)N[C@H](CNC(=O)CN(C)C)Cc2ccc(-c3cn4cccc([C@H](C)O)c4n3)cc2)cc1Cl,0.132 µM (active),–
CS[C@H]1SC[C@@H]2C(=O)N(C)[C@H](C(C)C)C(=O)OC[C@H](NC(=O)c3cnc4ccccc4n3)C(=O)N[C@H](C)C(=O)N(C)[C@@H]1C(=O)N(C)[C@H](C(C)C)C(=O)OC[C@H](NC(=O)c1cnc3ccccc3n1)C(=O)N[C@H](C)C(=O)N2C,0.0033 µM (active),–

# Source: PubChem BioAssay (NCATS)
